Test results taken from the antibiotic and cytotoxicity screens of Wong et al. (2023).
Out of some 39,000 compounds screened, about 1,500 (3.8%) were called active. The sample as a whole holds a higher share of actives than the screen did.

test system: HSkMC (human skeletal muscle cells); assay: cytotoxicity call (relative viability < 0.9); details: 10 µM

Structure (SMILES) | cytotoxicity call
COc1cccc(S(=O)(=O)N(C)C[C@H]2Oc3cc(Br)ccc3S(=O)(=O)N([C@@H](C)CO)C[C@H]2C)c1 | inactive
CCCCCCO[C@H](C)c1c(c/2[nH]c1/C=C/1\N=C(/C=C/3\NC4=C(CC(=O)C4=C3C)C3=N/C(=C2)[C@@H](C)[C@@H]3CCC(=O)O)C(=C1C)CC)C | active
COc1ccccc1NC(=O)N(C)C[C@@H]1OCc2ccccc2-c2c(n(C)c3ccccc23)C(=O)N([C@@H](C)CO)C[C@H]1C | inactive
C=CC[C@H](CC(=O)N(CCO)Cc1ccccc1)C(=O)NC[C@@H](OC(=O)[C@@H](CC=C)Cc1ccc(F)cc1)c1ccccc1 | inactive
C[C@@H]1CN([C@H](C)CO)C(=O)Cc2cc(NC(=O)Nc3ccccc3)ccc2O[C@@H]1CN(C)C(=O)Nc1cccc2ccccc12 | inactive
COc1ccc(S(=O)(=O)Nc2ccc3c(c2)C(=O)N([C@H](C)CO)C[C@@H](C)[C@@H](CN(C)Cc2ccc(C(F)(F)F)cc2)OCCCC[C@@H](C)O3)cc1 | active
Cc1ccc(-c2csc(-c3ccc(CN)cc3)n2)cc1 | active
C[C@H](CO)N1C[C@H](C)[C@H](CN(C)Cc2ccc(Cl)c(Cl)c2)Oc2ccc(NC(=O)Nc3ccc4c(c3)OCO4)cc2CC1=O | active
NC(=O)NC(=O)C[n+]1ccc(/C=N/O)cc1 | inactive
C[C@H]1CN([C@@H](C)CO)C(=O)c2cccc(NC(=O)CCCCCC(=O)Nc3ccccc3N)c2O[C@@H]1CN(C)C(=O)Nc1ccccc1 | inactive
O=C(C[C@@H]1CC[C@H]2[C@@H](COC[C@H](O)CN2C(=O)c2ccncc2)O1)NC1CCC1 | inactive
CC(C)NC(=O)Nc1cccc2c1O[C@H](CN(C)C(=O)Nc1ccc3c(c1)OCO3)[C@@H](C)CN([C@@H](C)CO)C2=O | inactive
C[C@@H]1CN([C@H](C)CO)C(=O)c2cc(NC(=O)Nc3ccc(C(F)(F)F)cc3)ccc2O[C@@H](C)CCCCO[C@H]1CN(C)S(=O)(=O)c1cn(C)cn1 | inactive
C[C@@H]1CN([C@@H](C)CO)C(=O)c2cc(NC(=O)Nc3cccc4ccccc34)ccc2O[C@@H]1CN(C)C(=O)Nc1ccc(F)cc1 | inactive
COc1ccc(OC)c(CCNC(=O)CN)c1 | inactive
C[C@H](CO)N1C[C@H](C)[C@@H](CN(C)Cc2ccccc2)Oc2ccc(NC(=O)Nc3ccc(C(F)(F)F)cc3)cc2CC1=O | active
C[C@@H]1CN([C@H](C)CO)C(=O)c2cc(C#Cc3ccccc3F)cnc2O[C@H]1CN(C)C(=O)c1ccc2c(c1)OCO2 | inactive
C[C@@H]1CN([C@H](C)CO)C(=O)Cc2cc(NC(=O)Nc3ccccc3)ccc2O[C@@H]1CN(C)Cc1ccc(-c2ccccc2)cc1 | active
COc1ccc(S(=O)(=O)Nc2ccc3c(c2)CC(=O)N([C@@H](C)CO)C[C@H](C)[C@@H](CN(C)S(=O)(=O)c2ccc(C)cc2)O3)cc1 | inactive
CCCN(C)C[C@H]1OCCCC[C@H](C)Oc2ccc(NC(=O)NC3CCCCC3)cc2C(=O)N([C@@H](C)CO)C[C@H]1C | inactive

Structure (SMILES) | cytotoxicity call
COc1ccc(S(=O)(=O)Nc2ccc3c(c2)C(=O)N([C@H](C)CO)C[C@H](C)[C@H](CN(C)Cc2ccc(Cl)c(Cl)c2)O3)cc1 | inactive
CC1(C)[C@H]2CC[C@@]1(C)c1nn(-c3ccccc3)c(C(F)(F)F)c12 | inactive
NCc1cn(Cc2ccc(Cl)c(Cl)c2)cn1 | inactive
C[C@@H]1CN([C@@H](C)CO)C(=O)c2cccc(NC(=O)Nc3ccc4c(c3)OCO4)c2O[C@@H]1CN(C)Cc1ccc(Oc2ccccc2)cc1 | inactive
C[C@H](CO)N1C[C@H](C)[C@H](CN(C)Cc2ccc(Cl)c(Cl)c2)Oc2ccc(NS(=O)(=O)c3ccccc3)cc2C1=O | inactive
O=C1O[C@@H](c2ccccc2)[C@@H](c2ccccc2)N2[C@@H](c3ccc(OCCO)cc3)[C@]3(C(=O)Nc4ccccc43)[C@@H](C(=O)N3CCCCCCC3)[C@H]12 | inactive
C[C@@H]1CN([C@@H](C)CO)C(=O)c2cc(NC(=O)Nc3ccccc3)ccc2O[C@@H](C)CCCCO[C@H]1CN(C)S(=O)(=O)c1ccccc1F | inactive
CC(C)NC(=O)N(C)C[C@H]1Oc2ccc(NC(=O)NC3CCCCC3)cc2C(=O)N([C@@H](C)CO)C[C@H]1C | inactive
C[C@H](CO)N1C[C@H](C)[C@@H](CN(C)S(=O)(=O)c2cn(C)cn2)Oc2c(NC(=O)CCC(F)(F)F)cccc2C1=O | inactive
C[C@@H]1CN([C@@H](C)CO)C(=O)c2cccc(NC(=O)c3cnccn3)c2O[C@H]1CN(C)S(=O)(=O)c1ccc(Cl)cc1 | inactive
COc1ccc2c3c(n(c2c1)C)[C@H](CO)N(C[C@]13CN(Cc2cccc(c2)F)C1)C(=O)C1CCOCC1 | inactive
C[C@H]1CN([C@@H](C)CO)C(=O)c2cccc(NC(=O)Nc3cccc4ccccc34)c2O[C@H]1CN(C)C(=O)Nc1ccc(C(F)(F)F)cc1 | active
Cc1ccccc1-c1ccc2c(c1)O[C@@H](CN(C)C(=O)Nc1ccc(C(F)(F)F)cc1)[C@H](C)CN([C@H](C)CO)S2(=O)=O | inactive
C[C@H](CO)N1C[C@H](C)[C@H](CN(C)C(=O)Nc2cccc3ccccc23)Oc2ncc(C#Cc3ccc(F)cc3)cc2C1=O | inactive
COc1ccc(NC(=O)Nc2ccc3c(c2)C(=O)N([C@H](C)CO)C[C@H](C)[C@H](CN(C)Cc2ccc(Cl)c(Cl)c2)OCCCC[C@H](C)O3)cc1 | active
CC(C)NC(=O)Nc1ccc2c(c1)CC(=O)N([C@@H](C)CO)C[C@@H](C)[C@@H](CN(C)Cc1ccc3c(c1)OCO3)O2 | inactive
COC(=O)[C@@H]1CCCC1=O | inactive
Cc1noc(C)c1NC(=O)Nc1ccc2c(c1)C(=O)N([C@@H](C)CO)C[C@@H](C)[C@H](CN(C)C(=O)NC1CCCCC1)OCCCC[C@H](C)O2 | inactive
C[C@@H]1CCCCO[C@H](CN(C)Cc2ccc(Cl)c(Cl)c2)[C@@H](C)CN([C@H](C)CO)C(=O)c2cc(NS(=O)(=O)c3ccccc3)ccc2O1 | inactive
C[C@H]1CN([C@@H](C)CO)C(=O)Cc2cc(NC(=O)Nc3cc(Cl)cc(Cl)c3)ccc2O[C@H]1CN(C)S(=O)(=O)c1ccc(Cl)cc1 | active

Structure (SMILES) | cytotoxicity call
COc1ccc(S(=O)(=O)Nc2ccc3c(c2)C(=O)N([C@H](C)CO)C[C@@H](C)[C@H](CN(C)Cc2ccc(Cl)c(Cl)c2)OCCCC[C@H](C)O3)cc1 | active
O=C(NO)c1cn(CC(=O)N2CCC3(CC2)C(=O)NCN3c2ccccc2)nn1 | inactive
Cc1ccc(S(=O)(=O)Nc2ccc3c(c2)C(=O)N([C@@H](C)CO)C[C@@H](C)[C@@H](CN(C)Cc2ccc(C(F)(F)F)cc2)OCCCC[C@H](C)O3)cc1 | inactive
O=C(CCCCCCC(=O)Nc1ccc([C@H]2O[C@@H](CN3CCCCCCC3)C[C@H](c3ccccc3)O2)cc1)NO | inactive
C[C@@H]1CN([C@@H](C)CO)C(=O)Cc2cc(NC(=O)Cn3cnnn3)ccc2O[C@@H]1CN(C)C(=O)Nc1cccc2ccccc12 | inactive
Cn1c(N)c(C(=O)c2ccco2)c(=O)n(C)c1=O | inactive
O=C(NCc1nc2ccccc2[nH]1)C1=C[C@@H](c2ccc(Br)cc2)C[C@@H](OCc2ccc(CO)cc2)O1 | inactive
C[C@@H]1CN([C@@H](C)CO)C(=O)Cc2cc(NC(=O)Nc3ccc(F)cc3)ccc2O[C@@H]1CN(C)C(=O)Nc1cccc2ccccc12 | inactive
COc1ccc(NC(=O)Nc2ccc3c(c2)CC(=O)N([C@@H](C)CO)C[C@@H](C)[C@@H](CN(C)Cc2ccc(C(F)(F)F)cc2)O3)cc1 | inactive
COCC(=O)N1C[C@@H](C)[C@H](OC)CN(C)C(=O)c2ccc(NC(=O)c3ccc(OC)cc3)cc2OC[C@H]1C | inactive
Cn1cnc(S(=O)(=O)N2C[C@H](O)COC[C@@H]3O[C@H](CC(=O)NCc4ccc(F)cc4)CC[C@H]32)c1 | inactive
COc1ccc(C#Cc2cccc(-c3nc(C(=O)N[C@@H]4CCN(Cc5ccccc5)C4)cc4c3[C@H](CCO)N(S(=O)C(C)(C)C)C4)c2)cc1OC (stereo partly specified) | inactive
COc1ccc2c3c(n(c2c1)C)[C@H](CO)N(CC1CCOCC1)C[C@]13CCN(CC1)C(=O)c1cnccn1 | inactive
CCCNc1ncnc(N)c1[N+](=O)[O-] | inactive
CC(C)NC(=O)Nc1ccc2c(c1)C(=O)N([C@H](C)CO)C[C@@H](C)[C@H](CN(C)Cc1ccccc1)OCCCC[C@H](C)O2 | inactive
CC(C)(C)c1cc(NC(=O)Nc2ccc(Oc3ccnc4nc(O)cnc34)cc2F)n(-c2ccccc2)n1 | active
C[C@@H]1CN([C@@H](C)CO)C(=O)c2cccc(NC(=O)Nc3ccc4c(c3)OCO4)c2O[C@H]1CN(C)Cc1ccc(C(F)(F)F)cc1 | active
Cc1ccc(S(=O)(=O)Nc2ccc3c(c2)CC(=O)N([C@H](C)CO)C[C@@H](C)[C@@H](CN(C)Cc2ccc(C(F)(F)F)cc2)O3)cc1 | active
